In PubChem BioAssay (EPA / NIEHS) one finds outcome and AC50 data, which are given here for 40 compounds.

Calls of active or inactive are those of the source. The calls were made as follows: active = hit-call score of the fitted dose curve at least 0.9, where 1 is the maximum; inactive = score below 0.9.

A short description of this assay: ATG_CRE_CIS: Attagene CIS-FACTORIAL HepG2 Assay for human cAMP Responsive Element (CRE) binding protein 3 (AID 2282926). The conditions noted are these: HepG2 CRE cis-reporter, Attagene multiplexed mRNA; actives raise or lower the signal. As to the method: ATG_CIS is a cell-based, multiplexed-readout assay that uses HepG2, a human liver cell line, with measurements taken at 24 hours after chemical dosing in a 24-well plate.ATG_CRE_CIS is one of 52 assay component(s) measured or calculated from the ATG_CIS assay. It is designed to make measurements of mRNA induction, a form of inducible reporter, as detected with fluorescence intensity signals by Reverse transcription polymerase chain reaction (RT-PCR) and Capillary electrophoresis technology.Data from the assay component ATG_CRE_CIS was analyzed into 1 assay endpoint. This assay endpoint, ATG_CRE_CIS, was analyzed with bidirectional fitting relative to DMSO as the negative control and baseline of activity. Using a type of inducible reporter, measures of mRNA for gain or loss-of-signal activity can be used to understand the reporter gene at the transcription factor-level as they relate to the gene CREB3. Furthermore, this assay endpoint can be referred to as a primary readout, because this assay has produced multiple assay endpoints where this one serves a reporter gene function. To generalize the intended target to other relatable targets, this assay endpoint is annotated to the dna binding intended target family, where the subfamily is basic leucine zipper.
Human liver HepG2 cells are transiently transfected with multiple reporter transcription units (MRTUs) in 6-well plates using FuGene 6 reagent (Roche; 3 ml FuGene/1 mg DNA). The MRTU constructs are regulated by a cis-regulating element (promoter). […] A major difference between the CIS and TRANS system is that in CIS activities of endogenous TFs are measured, whereas the TRANS assay evaluates changes in activities of exogenous, chimeric NR-Gal4 proteins. […] At the end of 24 hour incubation, total RNA was isolated using TriZol reagent (Invitrogen). The isolated RNA is then reverse-transcribed using oligo(dT) primer and Mo-MLV reverse transcriptase (Invitrogen) with DNAse I (Ambion) treatment for 30 min. The one-tenth of the produced cDNA was amplified by PCR using Taq DNA polymerase (Invitrogen) and two reporter sequence-specific primers. The PCR products were fluorescently labeled by primer extension with 6-arboxyfluorescein (6-FAM) 5'-labeled reporter sequence-specific primer (2 min at 95 C, 20 s at 68 C and 10 min at 72 C) and these products were digested with 5U of HpaI (New England Biolabs) for 2h at 37 C. The fragments were purified using Qiaquick PCR columns (Qiagen), analyzed on an ABI 3130xL genetic analyzer (Applied Biosystems) with peak positions identified by using a set of X-rhodamine (ROX)-labeled MapMarker1000 molecular weight standards (BioVentures). The raw capillary electrophoresis data was processed using Attagraph software (Attagene).
`COc1ccc(OC)c(C=O)c1`: the compound was classed as inactive.

On to `COC(=O)c1sccc1S(=O)(=O)NC(=O)Nc1nc(C)nc(OC)n1`, for which the compound was called inactive.

Turning to `COP(=O)(OC)O/C(=C\Cl)c1cc(Cl)c(Cl)cc1Cl`, the compound was called inactive. On the same count and under the same terms, the value for `O=[N+]([O-])c1ccc(O)c([N+](=O)[O-])c1` was “inactive”; that for `COP(=S)(OC)Oc1ccc(S(=O)(=O)N(C)C)cc1` was “inactive”. As to `Clc1nc(Cl)nc(Cl)n1`, the outcome was inactive. Take `CCc1ccccc1N`: the call was inactive. Same read-out and setting: the value for `COS(=O)(=O)c1ccc(C)cc1` was “inactive”; that for `CCCCOCCOC(C)=O` was “inactive”; that for `COc1cc(OC)nc(NC(=O)NS(=O)(=O)c2ncccc2C(=O)N(C)C)n1` was “inactive”. Still for that read-out and setting: the value for `COP(=S)(OC)Oc1cc(Cl)c(Cl)cc1Cl` was “inactive”. The same measure, in the same setting: the value for `CC(=[OH+])/C=C(/C)[O-].CC(=[OH+])/C=C(/C)[O-].CC(=[OH+])/C=C(/C)[O-].[Al]` was “inactive”; that for `CCOP(=O)(CN(CCO)CCO)OCC` was “inactive”; that for `COP(=O)(OC)OC` was “inactive”. As to `Cl/C=C\C[N+]12CN3CN(CN(C3)C1)C2`, the result was inactive. Same read-out and setting: the same measure for `ClC1=C(Cl)[C@]2(Cl)[C@@H]3[C@@H](Cl)[C@@H](Cl)C[C@@H]3[C@@]1(Cl)C2(Cl)Cl`: “inactive”; for `O=C(NCO)NCO`: “inactive”; for `Oc1c(I)cc(I)cc1I`: “inactive”. With `NC(=S)Nc1ccccc1`, the outcome was inactive. Take `CNC(=O)O/N=C/C(C)(C)S(C)=O` (stereo not given): the call was inactive.

With `C[C@]12CC[C@H](O)CC1=CC[C@@H]1[C@@H]2CC[C@]2(C)C(=O)CC[C@@H]12`, the compound was called inactive. In the case of `ClCc1cccnc1`, the half-maximal activity concentration (AC50) is 57 µM (active).

Consider `CC1CN1P(=O)(N1CC1C)N1CC1C` (stereo not given), for which the outcome was inactive. Same read-out and setting: the same measure for `Nc1ccc(-c2ccc(N)c(Cl)c2)cc1Cl`: “inactive”. The same measure, in the same setting: the value for `O=C(O)C(F)(F)C(F)(F)C(F)(F)C(F)(F)C(F)(F)C(F)(F)C(F)(F)C(F)(F)C(F)(F)C(F)(F)F` was “inactive”; that for `CCCCP(CCCC)CCCC` was “inactive”; that for `CCc1ccccc1C` was “inactive”. Turning to `CC(C)(OO)c1ccccc1`, the result was inactive. On the same count and under the same terms, the same measure for `COC(=O)Cc1ccccc1`: “inactive”. As to `c1cc[c]([Hg][c]2ccccc2)cc1`, the AC50 was 22.6 µM (active). As for `Cc1ccc(N)cc1Cl`, the compound was classed as inactive.

With `CC1(C)CCC(Cc2ccc(Cl)cc2)C1(O)Cn1cncn1` (stereo not given), the compound was called inactive. Same read-out and setting: the same measure for `CC(=O)C(Cl)C(=O)N(C)C` (stereo not given): “inactive”; for `O=C(c1ccccc1)C(Cl)Cl`: “inactive”; for `O=P(O)(O)CN(CP(=O)(O)O)CP(=O)(O)O`: “inactive”. Turning to `CCC[CH2][Sn]([Cl])([Cl])[Cl]`, the result was inactive. On the same count and under the same terms, the value for `O=[N+]([O-])c1c(Cl)c(Cl)cc(Cl)c1Cl` was “inactive”; that for `c1ccc(N=NNc2ccccc2)cc1` was “inactive”; that for `O=C(Cl)c1ccc(Cl)cc1` was “inactive”. Turning to `O=C1C(Cl)=C(Cl)C(=O)c2ccccc21`, the result was inactive.
